Measured values: PubChem BioAssay AID1159580 (chemical genetic matrix, 2015)
About 2,000 (36%) of roughly 5,500 compounds were called active. About 18% were inconclusive and are not listed. Some of the results follow. A number with no mark means an inactive call. No stated cut-off is given here; in the data, active means normalized growth mostly below about 0.91 (no sharp cut-off); inconclusive means no clear call, values can overlap the other calls; inactive means mostly above about 0.92.

Experiment: chemical genetic growth profiling, strain panel (AID 1159580);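 further: tested at 20 µM; growth read once vehicle control cultures reached saturation at 30 °C; 1 = growth at the plate median or of vehicle wells; lower values mean less growth of the strain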
Settings: growth OD

For Cc1c(Cl)cccc1Nc1ccccc1C(=O)O, which normalized growth (S. cerevisiae deletion strains, locus YJR075W, strain HOC1, active compounds read low) is on record?
The normalized growth was 0.852 (active).

And the normalized growth (S. cerevisiae deletion strains, locus YKL009W, strain mrt4, active compounds read low)?
The normalized growth was 0.788 (active).

And the normalized growth (S. cerevisiae deletion strains, locus YKL068W, active compounds read low)?
Its normalized growth is 0.954.

What about the normalized growth (S. cerevisiae deletion strains, locus YKL085W, strain MDH1 (second series), active compounds read low) of the same compound?
The normalized growth was 0.922 (active).

And the normalized growth (S. cerevisiae deletion strains, locus YKL085W, strain MDH1, active compounds read low)?
Its normalized growth is 0.922 (active).

And the normalized growth (S. cerevisiae deletion strains, locus YKL160W, strain elf1, active compounds read low)?
Its normalized growth is 0.764 (active).

What about the normalized growth (S. cerevisiae deletion strains, locus YKL190W, strain CNB1, active compounds read low) of the same compound?
The normalized growth was 0.863 (active).

And the normalized growth (S. cerevisiae deletion strains, locus YKR001C, strain vps1, active compounds read low)?
The normalized growth was 0.52 (active).

What about the normalized growth (S. cerevisiae deletion strains, locus YKR026C, strain gcn3, active compounds read low) of the same compound?
The normalized growth was 0.79 (active).

And the normalized growth (S. cerevisiae deletion strains, locus YKR091W, strain srl3, active compounds read low)?
Its normalized growth is 0.829 (active).

What about the normalized growth (S. cerevisiae deletion strains, locus YLL001W, strain dnm1, active compounds read low) of the same compound?
Its normalized growth is 0.814 (active).

What about the normalized growth (S. cerevisiae deletion strains, locus YLL026W, active compounds read low) of the same compound?
The normalized growth was 0.831 (active).

What about the normalized growth (S. cerevisiae deletion strains, locus YLL041C, strain sdh2, active compounds read low) of the same compound?
The normalized growth was 0.818 (active).

What about the normalized growth (S. cerevisiae deletion strains, locus YLR027C, strain aat2, active compounds read low) of the same compound?
Its normalized growth is 0.819 (active).

And the normalized growth (S. cerevisiae deletion strains, locus YLR039C, strain RIC1, active compounds read low)?
Its normalized growth is 0.537 (active).

What about the normalized growth (S. cerevisiae deletion strains, locus YLR058C, strain SHM2, active compounds read low) of the same compound?
The normalized growth was 0.849 (active).

What about the normalized growth (S. cerevisiae deletion strains, locus YLR102C, strain apc9, active compounds read low) of the same compound?
Its normalized growth is 0.788 (active).

And the normalized growth (S. cerevisiae deletion strains, locus YLR113W, strain HOG1, active compounds read low)?
The normalized growth was 0.566 (active).

What about the normalized growth (S. cerevisiae deletion strains, locus YLR221C, strain rsa3, active compounds read low) of the same compound?
Its normalized growth is 0.777 (active).

What about the normalized growth (S. cerevisiae deletion strains, locus YLR258W, strain gsy2, active compounds read low) of the same compound?
Its normalized growth is 0.831 (active).

What about the normalized growth (S. cerevisiae deletion strains, locus YLR262C, strain YPT6 (second series), active compounds read low) of the same compound?
Its normalized growth is 0.48 (active).

And the normalized growth (S. cerevisiae deletion strains, locus YLR262C, strain YPT6, active compounds read low)?
The normalized growth was 0.491 (active).

And the normalized growth (S. cerevisiae deletion strains, locus YLR268W, strain sec22, active compounds read low)?
The normalized growth was 0.724 (active).

And the normalized growth (S. cerevisiae deletion strains, locus YLR320W, strain mms22, active compounds read low)?
Its normalized growth is 0.59 (active).

And the normalized growth (S. cerevisiae deletion strains, locus YLR330W, strain CHS5, active compounds read low)?
Its normalized growth is 0.82 (active).

And the normalized growth (S. cerevisiae deletion strains, locus YLR342W, strain FKS1 (second series), active compounds read low)?
The normalized growth was 0.671 (active).

And the normalized growth (S. cerevisiae deletion strains, locus YLR342W, strain FKS1, active compounds read low)?
The normalized growth was 0.795 (active).

What about the normalized growth (S. cerevisiae deletion strains, locus YLR357W, strain rsc2, active compounds read low) of the same compound?
The normalized growth was 0.93.

What about the normalized growth (S. cerevisiae deletion strains, locus YLR370C, strain arc18, active compounds read low) of the same compound?
Its normalized growth is 0.808 (active).

And the normalized growth (S. cerevisiae deletion strains, locus YLR371W, strain rom2, active compounds read low)?
The normalized growth was 0.838 (active).

What about the normalized growth (S. cerevisiae deletion strains, locus YLR384C, strain iki3, active compounds read low) of the same compound?
Its normalized growth is 0.832 (active).

What about the normalized growth (S. cerevisiae deletion strains, locus YLR418C, strain cdc73, active compounds read low) of the same compound?
The normalized growth was 0.591 (active).

And the normalized growth (S. cerevisiae deletion strains, locus YML016C, strain PPZ1, active compounds read low)?
Its normalized growth is 0.857 (active).

And the normalized growth (S. cerevisiae deletion strains, locus YML032C, strain rad52, active compounds read low)?
Its normalized growth is 0.792 (active).

And the normalized growth (S. cerevisiae deletion strains, locus YML120C, strain ndi1, active compounds read low)?
Its normalized growth is 0.723 (active).

What about the normalized growth (S. cerevisiae deletion strains, locus YML124C, strain tub3, active compounds read low) of the same compound?
Its normalized growth is 0.787 (active).

What about the normalized growth (S. cerevisiae deletion strains, locus YMR058W, strain fet3, active compounds read low) of the same compound?
Its normalized growth is 0.79 (active).

And the normalized growth (S. cerevisiae deletion strains, locus YMR078C, strain ctf18, active compounds read low)?
Its normalized growth is 0.761 (active).

What about the normalized growth (S. cerevisiae deletion strains, locus YMR125W, strain sto1, active compounds read low) of the same compound?
The normalized growth was 0.781 (active).

What about the normalized growth (S. cerevisiae deletion strains, locus YMR129W, active compounds read low) of the same compound?
Its normalized growth is 0.823 (active).

What about the normalized growth (S. cerevisiae deletion strains, locus YMR205C, strain PFK2, active compounds read low) of the same compound?
The normalized growth was 0.673 (active).

And the normalized growth (S. cerevisiae deletion strains, locus YMR223W, strain ubp8, active compounds read low)?
Its normalized growth is 0.795 (active).

What about the normalized growth (S. cerevisiae deletion strains, locus YMR231W, strain pep5, active compounds read low) of the same compound?
Its normalized growth is 0.813 (active).

What about the normalized growth (S. cerevisiae deletion strains, locus YMR263W, strain SAP30, active compounds read low) of the same compound?
Its normalized growth is 0.824 (active).

And the normalized growth (S. cerevisiae deletion strains, locus YMR307W, strain GAS1, active compounds read low)?
Its normalized growth is 0.557 (active).

And the normalized growth (S. cerevisiae deletion strains, locus YNL067W, strain RPL9B, active compounds read low)?
The normalized growth was 0.846 (active).

And the normalized growth (S. cerevisiae deletion strains, locus YNL071W, strain lat1, active compounds read low)?
Its normalized growth is 0.569 (active).

And the normalized growth (S. cerevisiae deletion strains, locus YNL153C, strain GIM3, active compounds read low)?
Its normalized growth is 0.849 (active).

And the normalized growth (S. cerevisiae deletion strains, locus YNL183C, strain NPR1, active compounds read low)?
Its normalized growth is 0.641 (active).

What about the normalized growth (S. cerevisiae deletion strains, locus YNL209W, strain ssb2, active compounds read low) of the same compound?
The normalized growth was 0.869 (active).

And the normalized growth (S. cerevisiae deletion strains, locus YNL233W, strain BNI4, active compounds read low)?
The normalized growth was 0.797 (active).

And the normalized growth (S. cerevisiae deletion strains, locus YNL248C, strain rpa49, active compounds read low)?
The normalized growth was 0.886 (active).

And the normalized growth (S. cerevisiae deletion strains, locus YNL250W, strain rad50, active compounds read low)?
Its normalized growth is 0.941.

What about the normalized growth (S. cerevisiae deletion strains, locus YNL271C, strain bni1, active compounds read low) of the same compound?
The normalized growth was 0.919 (active).

What about the normalized growth (S. cerevisiae deletion strains, locus YNL298W, strain CLA4, active compounds read low) of the same compound?
Its normalized growth is 0.842 (active).

What about the normalized growth (S. cerevisiae deletion strains, locus YNL307C, strain MCK1, active compounds read low) of the same compound?
The normalized growth was 0.437 (active).

And the normalized growth (S. cerevisiae deletion strains, locus YNL322C, strain KRE1 (second series), active compounds read low)?
Its normalized growth is 0.856 (active).

And the normalized growth (S. cerevisiae deletion strains, locus YNL322C, strain KRE1, active compounds read low)?
Its normalized growth is 0.876 (active).

What about the normalized growth (S. cerevisiae deletion strains, locus YNR049C, strain mso1, active compounds read low) of the same compound?
Its normalized growth is 0.822 (active).

What about the normalized growth (S. cerevisiae deletion strains, locus YNR052C, strain pop2, active compounds read low) of the same compound?
Its normalized growth is 0.821 (active).

And the normalized growth (S. cerevisiae deletion strains, locus YOL006C, strain TOP1, active compounds read low)?
Its normalized growth is 0.656.

And the normalized growth (S. cerevisiae deletion strains, locus YOL012C, strain htz1)?
Its normalized growth is 0.632.

And the normalized growth (S. cerevisiae deletion strains, locus YOL147C, strain pex11, active compounds read low)?
The normalized growth was 0.765 (active).

And the normalized growth (S. cerevisiae deletion strains, locus YOR001W, strain rrp6, active compounds read low)?
Its normalized growth is 0.8 (active).

And the normalized growth (S. cerevisiae deletion strains, locus YOR061W, strain CKA2, active compounds read low)?
The normalized growth was 0.852 (active).

What about the normalized growth (S. cerevisiae deletion strains, locus YOR069W, strain VPS5, active compounds read low) of the same compound?
Its normalized growth is 0.864 (active).

And the normalized growth (S. cerevisiae deletion strains, locus YOR070C, strain gyp1, active compounds read low)?
Its normalized growth is 0.802 (active).

And the normalized growth (S. cerevisiae deletion strains, locus YOR080W, strain dia2, active compounds read low)?
Its normalized growth is 0.855 (active).

What about the normalized growth (S. cerevisiae deletion strains, locus YOR083W, strain WHI5, active compounds read low) of the same compound?
Its normalized growth is 0.767 (active).

And the normalized growth (S. cerevisiae deletion strains, locus YOR106W, strain vam3, active compounds read low)?
Its normalized growth is 0.745 (active).

What about the normalized growth (S. cerevisiae deletion strains, locus YOR136W, strain idh2, active compounds read low) of the same compound?
Its normalized growth is 0.893 (active).

And the normalized growth (S. cerevisiae deletion strains, locus YOR144C, strain elg1, active compounds read low)?
Its normalized growth is 0.812 (active).

And the normalized growth (S. cerevisiae deletion strains, locus YOR184W, strain ser1, active compounds read low)?
Its normalized growth is 0.578 (active).

And the normalized growth (S. cerevisiae deletion strains, locus YOR231W, strain MKK1, active compounds read low)?
Its normalized growth is 0.644 (active).

And the normalized growth (S. cerevisiae deletion strains, locus YOR265W, strain rbl2, active compounds read low)?
Its normalized growth is 0.828 (active).

And the normalized growth (S. cerevisiae deletion strains, locus YOR270C, strain vph1, active compounds read low)?
Its normalized growth is 0.565 (active).

And the normalized growth (S. cerevisiae deletion strains, locus YOR290C, strain snf2, active compounds read low)?
Its normalized growth is 0.716 (active).

What about the normalized growth (S. cerevisiae deletion strains, locus YOR316C, strain cot1, active compounds read low) of the same compound?
The normalized growth was 0.79 (active).

What about the normalized growth (S. cerevisiae deletion strains, locus YPL051W, strain arl3, active compounds read low) of the same compound?
Its normalized growth is 0.656 (active).

And the normalized growth (S. cerevisiae deletion strains, locus YPL055C, strain LGE1, active compounds read low)?
The normalized growth was 0.794.

What about the normalized growth (S. cerevisiae deletion strains, locus YPL078C, strain atp4, active compounds read low) of the same compound?
Its normalized growth is 0.646 (active).

What about the normalized growth (S. cerevisiae deletion strains, locus YPL106C, strain sse1, active compounds read low) of the same compound?
The normalized growth was 0.985.

And the normalized growth (S. cerevisiae deletion strains, locus YPL240C, strain hsp82, active compounds read low)?
The normalized growth was 0.831 (active).

And the normalized growth (S. cerevisiae deletion strains, locus YPL241C, strain CIN2, active compounds read low)?
Its normalized growth is 0.852 (active).

What about the normalized growth (S. cerevisiae deletion strains, locus YPL256C, strain CLN2, active compounds read low) of the same compound?
The normalized growth was 0.643 (active).

What about the normalized growth (S. cerevisiae deletion strains, locus YPR119W, strain clb2, active compounds read low) of the same compound?
Its normalized growth is 0.779 (active).

And the normalized growth (S. cerevisiae deletion strains, locus YPR141C, strain kar3, active compounds read low)?
The normalized growth was 0.95.

And the normalized growth (S. cerevisiae deletion strains, locus YPR163C, strain tif3, active compounds read low)?
Its normalized growth is 0.784 (active).

What about the normalized growth (S. cerevisiae deletion strains, locus YPR167C, strain met16, active compounds read low) of the same compound?
The normalized growth was 0.805 (active).

What about the normalized growth (S. cerevisiae deletion strains, strain wtn01, active compounds read low) of the same compound?
Its normalized growth is 0.8 (active).

What about the normalized growth (S. cerevisiae strains, strain wild type, active compounds read low) of the same compound?
Its normalized growth is 0.857 (active).
